# Results: PubChem BioAssay AID686979 (National Center for Advancing Translational Sciences (NCATS), 2013)
# The whole screen tested about 420,000 compounds, of which about 50,000 (12%) were called active. About 26% were inconclusive and are not listed. The sample as a whole holds a higher share of actives than the screen did. A number with no mark means an inactive call. Calls come from the whole dose curve; as a rule, active = well fitted inhibition curve with a large enough effect; inconclusive = small, poorly fitted or top-dose-only effect; inactive = flat fitted curve, though single readings scatter.
# Assay: qHTS for Inhibitors of human tyrosyl-DNA phosphodiesterase 1 (TDP1): qHTS in cells in presence of CPT; note: nearly all actives have a fitted effect of over 55% in size
# Conditions: chicken DT40 Tdp1-/-;hTDP1 cells + 20 nM CPT, ATP luminescence, 48 h; series mostly up to 46.2 µM; activity change, negative = growth inhibition: at the top concentration
# Method in brief: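 Cell growth measured by CellTiter-Glo luminescence after a minimum 48 h, 37 C compound exposure with 20 nM CPT in Tdp1-knockout DT40 cells stably expressing hTDP1, seeded 400/well; qHTS titration format.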
# % is set by controls: 0 for no effect and ±100 for the full control effect; potency is the fitted concentration of half-maximal effect.
Compound,"activity change, negative = growth inhibition",Potency
O=C(Cc1ccccc1)Nc1ccc(NC(=O)c2cccnc2)cc1,-28%,–
CCn1c(C(O)c2cc(OC)ccc2OC)nc2ccccc21 (stereo unspecified),12%,–
N#Cc1c(NC(=O)c2ccc(N3CCOCC3)c([N+](=O)[O-])c2)sc2c1CCCC2,0.828%,–
O=C(CCC(=O)NNc1nc2ccccc2c2nc(-c3ccccc3)nn12)NCCCN1CCCC1=O,-14.5%,–
COc1ccc(-c2c(C)c3ccc(O)c(CN4CCN(C)CC4)c3oc2=O)cc1OC,-29.5%,–
Cc1ccccc1CN1C(=O)CSCC1(C)C(=O)Nc1c(C)cccc1C (stereo unspecified),-1.64%,–
COC(=O)C(NS(=O)(=O)c1ccc(F)cc1)c1ccccc1 (stereo unspecified),-24.2%,–
CC(C)c1ccc(C(=O)NCCCc2ccccc2)cc1,-11.7%,–
CCOc1ccc(/C=N\NC(=O)c2c(C)nc3cc(C)ccn23)cc1,2%,–
COCCNC(=O)C1CCN(C(=O)C2CC(=O)N(c3ccc(C)cc3)C2)CC1 (stereo unspecified),10.4%,–
COCCNC(=O)c1ccc(Cn2c(SCC(=O)NCC3CCCO3)nc3ccc(Br)cc3c2=O)cc1 (stereo unspecified),-4.66%,–
CCCCC(=O)NC(c1ccc(OC)c(OC)c1)c1ccc2cccnc2c1O (stereo unspecified),–,1.3 µM (active)
COc1ccc(-c2c(NC(=O)c3ccco3)oc3ccc(Cl)cc3c2=O)cc1,-6.75%,–
Cc1ccc(-c2nnc(Nc3ccc(C(=O)N(C)C)cc3)c3ccccc23)cc1S(N)(=O)=O,-0.81%,–
CN1CCNC(=O)C1CC(=O)NCCC1=CCCCC1 (stereo unspecified),-0.969%,–
O=C(NC(=S)Nc1cc(C(F)(F)F)ccc1N1CCOCC1)c1ccc(-c2cccc(Cl)c2)o1,-17.4%,–
Clc1ccc(-c2nc3ccccn3c2CN2CCSCC2)cc1,–,29.1 µM (active)
Cc1ccc(N(CC(=O)NCC2CCCO2)C(=O)CNS(=O)(=O)c2ccc(Cl)cc2)cc1 (stereo unspecified),-2.58%,–
COc1ccc(CN2CCCC(CNC(=O)c3ccc(F)cc3)C2)cc1OC (stereo unspecified),-25.5%,–
Cc1cc(O)ccc1-c1cnc2ccccc2n1,-26.9%,–
COc1cc(OC)c(C(=S)N2CCCC2)cc1OC,-22%,–
Cc1c(C(C)CCCO)oc(=O)c2c1Oc1c(C)c(C(C)C[C@@H](C)O)oc(=O)c1C2 (stereo partly specified),4.27%,–
Cc1ccc(Oc2cc(NC(=O)CCCn3nc(C)c([N+](=O)[O-])c3C)cc([N+](=O)[O-])c2)cc1,–,16.4 µM (active)
COc1ccc(NC(=O)CSc2nccn2Cc2ccc3c(c2)OCO3)cc1,-24%,–
COC(=O)C(CC(=O)Nc1cc(C)ccc1C)Nc1ccccc1OC (stereo unspecified),-10.3%,–
Cc1ccnc2nc(C(=O)OCC(=O)N(CC(C)C)CC(C)C)nn12,-0.985%,–

Compound,"activity change, negative = growth inhibition",Potency
CCc1nnc(NC(=O)CSCc2cc(=O)n3cc(C)sc3n2)s1,-17.7%,–
C/C(=N\NC(=S)NC(C)C)c1ccc(C(C)(C)C)cc1,–,23.1 µM (active)
COc1ccccc1-c1nnc(-c2ccc(F)cc2)o1,6.98%,–
COc1cccc(-c2cc(C(=O)N/N=C/c3ccc(OC)c(COC(C)=O)c3)c3ccccc3n2)c1,–,8.2 µM (active)
Cn1c(Nc2ccccc2)cc(=O)n(C)c1=O,4.61%,–
Cc1ccc(S(=O)(=O)N2CCN(C(=O)c3cc(S(=O)(=O)N4CCOCC4)ccc3F)CC2)cc1,-24.8%,–
O=C(CN1CCN(Cc2ccccc2)CC1)NC(c1ccccc1)c1ccccc1,–,14.6 µM (active)
Cc1c(-c2ccccc2)nc(N)c(C#N)c1-c1cccs1,2.19%,–
CC(=O)Oc1cc2c(C(=O)NCCN3CCOCC3)c(C)oc2c2ccccc12,–,18.4 µM (active)
S=C(Cc1ccc(Cl)cc1)N1CCOCC1,-4.63%,–
Cc1cc(=O)n2nc(N3CCCC(C(=O)NCc4ccc(Cl)cc4)C3)sc2n1 (stereo unspecified),-8.25%,–
COC(=O)c1ccc(/C=N/OCC(=O)Nc2cc(F)ccc2F)cc1,11.8%,–
CCCC(C(=O)NC1CCCC1)N(C(=O)Cn1nnc(-c2ccc(C)o2)n1)c1cccc(O)c1 (stereo unspecified),7.3%,–
O=C1CCCc2c1nc(-c1cccc(Cl)c1)n2O,-22.1%,–
Nc1cccc(S(=O)(=O)Nc2ccc(SC(F)F)cc2)c1,-8.22%,–
Cc1cccc2c1N(CCOc1ccccc1)C(=O)C2=O,–,2.06 µM (active)
O=C1CC(c2ccccc2)C(=O)N2C(=O)CC(c3ccccc3)C(=O)N12 (stereo unspecified),22.6%,–
COc1ccc(/C=N/NS(=O)(=O)c2ccc(NC(C)=O)cc2)cc1,-22.2%,–
O=C(OCc1cc(Cl)ccc1OC(F)F)c1cccnc1,6.56%,–
CC(OC(=O)c1cc2ccccc2[nH]1)C(=O)N(C)c1ccccc1 (stereo unspecified),-28.6%,–
CCCCC(NC(=O)c1cccc(Br)c1)C(=O)O (stereo unspecified),2.45%,–
O=C(COc1ccc(Cl)cc1)NC(=S)Nc1ccccc1N1CCOCC1,8.34%,–
CCC(=O)Nc1ccc2nc(SCC(=O)N3CCc4ccccc43)sc2c1,–,16.4 µM (active)
O=C(c1cn(-c2ccccc2)nc1-c1cccnc1)N1CCN(S(=O)(=O)c2ccccc2F)CC1,-31.7%,–
COc1ccc(-n2c(-c3ccc(OC)c(OC)c3)n[nH]c2=S)cc1,24.6%,–
